{
  "source": "PubChem BioAssay (Tox21)",
  "key": {"[1]": {"experiment": "Nuclear factor erythroid 2-related factor 2/antioxidant responsive element (Nrf2/ARE) small molecule agonists: qHTS cell viability counter screen in human keratinocytes (AID 1919968; active = well fitted curve in the direction sought with a large enough effect in the repeat runs; an effect the other way counts as inactive or inconclusive; also: nearly all actives have a fitted effect of over 55% in size; also: potency is read from the fitted curve at half-maximal effect)", "procedure,_shortened": "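In human HaCaT keratinocytes stably expressing an ARE-driven luciferase, compound exposure lasted 23 h at 37 C under 5% CO2. Viable cells are quantified with a protease-based fluorogenic reagent (CellTiter-Fluor) read 1 h after addition.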"}, "[2]": {"experiment": "Nuclear factor erythroid 2-related factor 2/antioxidant responsive element (Nrf2/ARE) small molecule agonists: luciferase reporter gene qHTS assay in human keratinocytes (AID 1919969); also: nearly all actives have a fitted effect of over 35% in size"}, "[3]": {"biological_target": "Gonadotropin-releasing hormone receptor (Homo sapiens) (UniProt P30968)", "sequence (P30968 whole entry, looked up)": "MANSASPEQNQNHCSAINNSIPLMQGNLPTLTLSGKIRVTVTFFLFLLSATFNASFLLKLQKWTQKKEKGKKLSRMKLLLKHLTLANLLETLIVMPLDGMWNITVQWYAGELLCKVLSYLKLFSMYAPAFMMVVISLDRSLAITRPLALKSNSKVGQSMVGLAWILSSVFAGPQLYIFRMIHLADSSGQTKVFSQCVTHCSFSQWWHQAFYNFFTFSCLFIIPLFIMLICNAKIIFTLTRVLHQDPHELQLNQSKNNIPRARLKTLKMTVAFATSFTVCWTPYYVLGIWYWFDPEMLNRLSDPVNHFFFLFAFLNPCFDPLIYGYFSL", "experiment": "Human gonadotropin-releasing hormone receptor (GnRHR) small molecule agonists, calcium flux assay in GnRHR-HEK293 cells (AID 1920063); also: nearly all actives have a fitted effect of over 35% in size", "procedure,_shortened": "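Intracellular calcium rise is the read-out: engineered human GnRHR HEK293 cells, dye-loaded, are exposed to DMSO-dissolved compounds and fluorescence at Ex/Em 480/540 is tracked for 3 min.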"}, "[4]": {"biological_target": "KiSS-1 receptor (Homo sapiens) (UniProt Q969F8)", "sequence (Q969F8 whole entry, looked up)": "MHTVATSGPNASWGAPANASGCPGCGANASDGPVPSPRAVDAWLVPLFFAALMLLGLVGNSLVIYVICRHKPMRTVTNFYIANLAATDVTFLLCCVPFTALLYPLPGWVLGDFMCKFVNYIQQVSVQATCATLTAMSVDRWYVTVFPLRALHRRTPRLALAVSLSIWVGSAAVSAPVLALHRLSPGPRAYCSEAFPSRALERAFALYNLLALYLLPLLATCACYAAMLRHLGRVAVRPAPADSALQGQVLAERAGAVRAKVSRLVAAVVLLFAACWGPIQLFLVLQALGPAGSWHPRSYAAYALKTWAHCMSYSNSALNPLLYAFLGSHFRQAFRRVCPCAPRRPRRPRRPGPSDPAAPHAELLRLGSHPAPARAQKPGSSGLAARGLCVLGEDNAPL", "experiment": "Human kisspeptin (KISS1R) small molecule agonists, calcium flux assay in KISS1R-HEK293 cells (AID 1920064; active = well fitted curve in the direction sought with a large enough effect in the repeat runs; an effect the other way counts as inactive or inconclusive)", "procedure,_shortened": "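Concentration-response testing used 15 concentrations in triplicate on human KISS1R-expressing HEK293 cells. Calcium-dependent fluorescence (Ex/Em 480/540) was followed kinetically for 3 min after compound transfer.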"}, "[5]": {"experiment": "G protein-coupled receptor (GPCR) small molecule agonists, calcium flux assay: HEK293 wild type cell line counter screen (AID 1920065)", "procedure,_shortened": "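Fluorescence intensity signals activation. After overnight (18 h) culture and a 1 h calcium dye load at 37 C, compounds are added by pin tool and the plate read at 480/540 nm for 3 min in 1 s steps.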"}, "[6]": {"experiment": "p53 small molecule agonists, cell-based qHTS assay with rat liver microsomes (AID 1963578)", "procedure,_shortened": "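p53RE-bla cells, 4,000/well, pre-incubated 5 h, then given compounds plus rat liver microsomes (0.5 mg/mL final) and NADPH (0.5 mg/mL final). Incubation 16 h at 37 C; beta-lactamase reporter read by LiveBLAzer fluorescence after 2 h at room temperature.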"}, "[7]": {"experiment": "p53 small molecule agonists, cell-based qHTS assay with human liver microsomes: qHTS cell viability counter screen (AID 1963579); also: nearly all actives have a fitted effect of over 45% in size", "procedure,_shortened": "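p53RE-bla cells, 4,000/well, dosed 5 hours after plating, with human liver microsomes (0.5 mg/mL final) plus NADPH (0.5 mg/mL final), 16 hours at 37 C. Viability read as CellTiter-Glo luminescence after 30 min at room temperature.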"}, "[8]": {"experiment": "p53 small molecule agonists, cell-based qHTS assay with rat liver microsomes: qHTS cell viability counter screen (AID 1963580); also: nearly all actives have a fitted effect of over 45% in size", "procedure,_shortened": "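Counter screen for cytotoxicity under metabolic activation: rat liver microsomes and NADPH, 0.5 mg/mL final each, added with compounds to p53RE-bla HCT-116 cells; 16 h at 37 C, then ATP luminescence read.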"}, "[9]": {"experiment": "p53 small molecule agonists, cell-based qHTS assay: qHTS cell viability counter screen (AID 1963581); also: nearly all actives have a fitted effect of over 45% in size; also: potency is read from the fitted curve at half-maximal effect", "procedure,_shortened": "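Luminescence from CellTiter-Glo, reflecting ATP content, serves as the cytotoxicity measure; it is taken after the 2 h reporter substrate step in HCT-116 p53RE-bla cells dosed for 16 h at 37 C.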"}, "[10]": {"experiment": "p53 small molecule agonists, cell-based qHTS assay (AID 1963582; active = well fitted activation curve with a large enough effect in the signal ratio in the repeat runs, not every such curve was filed as active; the % refers to the signal ratio)", "procedure,_shortened": "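After plating, p53RE-bla cells sat 5 h in the incubator; compounds or DMSO vehicle were pinned in; a 16 h incubation at 37 C followed; FRET substrate was added and, 2 h later at RT, fluorescence was measured.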"}, "[11]": {"biological_target": "5-hydroxytryptamine receptor 2A (Homo sapiens) (UniProt P28223)", "sequence (P28223 whole entry, looked up)": "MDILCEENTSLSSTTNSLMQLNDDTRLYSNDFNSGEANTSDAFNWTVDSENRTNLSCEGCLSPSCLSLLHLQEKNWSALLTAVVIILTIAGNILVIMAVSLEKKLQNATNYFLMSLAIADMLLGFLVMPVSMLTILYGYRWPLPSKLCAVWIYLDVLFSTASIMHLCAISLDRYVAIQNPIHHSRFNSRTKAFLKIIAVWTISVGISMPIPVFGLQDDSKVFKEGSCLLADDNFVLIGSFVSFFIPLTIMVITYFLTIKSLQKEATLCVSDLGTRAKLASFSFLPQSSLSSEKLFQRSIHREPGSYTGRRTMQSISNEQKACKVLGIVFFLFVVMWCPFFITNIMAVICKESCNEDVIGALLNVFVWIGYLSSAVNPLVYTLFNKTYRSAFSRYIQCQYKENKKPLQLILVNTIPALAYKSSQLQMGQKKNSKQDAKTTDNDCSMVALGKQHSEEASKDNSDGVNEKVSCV", "experiment": "5-hydroxytryptamine receptor 2A (HTR2A) small molecule agonists, cell-based qHTS assay (AID 1963587); also: nearly all actives have a fitted effect of over 30% in size", "procedure,_shortened": "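HTR2A-CHO cells, plated 18 h at 37 C/5% CO2, dye-loaded 1 h at 37 C; compounds in DMSO added by pin tool (agonist mode). Intracellular calcium flux read as kinetic fluorescence on FDSS over 2 min at 1 s intervals.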"}, "[12]": {"biological_target": "Muscarinic acetylcholine receptor M1 (Homo sapiens) (UniProt P11229)", "sequence (P11229 whole entry, looked up)": "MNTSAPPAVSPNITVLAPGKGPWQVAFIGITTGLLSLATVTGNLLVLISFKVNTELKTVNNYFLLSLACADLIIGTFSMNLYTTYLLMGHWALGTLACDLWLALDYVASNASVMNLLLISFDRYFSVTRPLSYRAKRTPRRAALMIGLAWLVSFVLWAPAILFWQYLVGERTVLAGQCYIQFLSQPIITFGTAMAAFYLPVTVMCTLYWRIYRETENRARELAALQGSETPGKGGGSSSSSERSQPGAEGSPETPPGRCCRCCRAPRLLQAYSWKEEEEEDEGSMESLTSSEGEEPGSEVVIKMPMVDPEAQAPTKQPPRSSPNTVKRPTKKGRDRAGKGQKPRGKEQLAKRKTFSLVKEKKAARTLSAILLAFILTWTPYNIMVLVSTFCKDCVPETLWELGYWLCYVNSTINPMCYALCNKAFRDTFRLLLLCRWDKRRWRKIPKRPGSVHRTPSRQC", "experiment": "Cholinergic receptor muscarinic 1 (CHRM1) small molecule antagonists, cell-based qHTS assay (AID 1963588); also: nearly all actives have a fitted effect of over 40% in size", "procedure,_shortened": "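Compounds were tested at 15 concentrations in three independent runs. Dye-loaded CHRM1-CHO cells were exposed 5 min at room temperature before stimulation by acetylcholine added at 50nM. Intracellular calcium was read kinetically on FDSS for 3 min.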"}, "[13]": {"biological_target": "Muscarinic acetylcholine receptor M1 (Homo sapiens) (UniProt P11229)", "experiment": "Cholinergic receptor muscarinic 1 (CHRM1) small molecule agonists, cell-based qHTS assay (AID 1963589); also: nearly all actives have a fitted effect of over 35% in size", "procedure,_shortened": "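Fluorescent calcium dye reports M1 activation in stably transfected CHO cells. Compounds, 15 concentrations, added after 1 h dye loading at 37 C; kinetic reading at 1 sec intervals.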"}, "[14]": {"experiment": "cAMP Responsive Elements (CRE) small molecule agonists, cell-based qHTS assay (AID 1963590)", "procedure,_shortened": "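Compound exposure lasted 3 h at 37 C/5% CO2 in CRE-bla HEK 293T cells grown in assay medium with 10% dialyzed FBS and 25 mM HEPES. Reporter signal came from LiveBLAzer B/G FRET substrate, 2 h, room temperature.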"}, "[15]": {"experiment": "cAMP Responsive Elements (CRE) small molecule antagonists, cell-based qHTS assay (AID 1963591; active = well fitted inhibition curve with a large enough effect in the signal ratio in the repeat runs, not every such curve was filed as active; the % refers to the signal ratio)", "procedure,_shortened": "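Stimulation used NKH477 at a final 0.25 uM for 3 h in compound-treated CRE-bla HEK293T cells, seeded 18 h beforehand. Reporter activity was measured with LiveBLAzer B/G FRET substrate after 2 h at room temperature.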"}, "[16]": {"biological_target": "Beta-2 adrenergic receptor (Homo sapiens) (UniProt P07550)", "sequence (P07550 whole entry, looked up)": "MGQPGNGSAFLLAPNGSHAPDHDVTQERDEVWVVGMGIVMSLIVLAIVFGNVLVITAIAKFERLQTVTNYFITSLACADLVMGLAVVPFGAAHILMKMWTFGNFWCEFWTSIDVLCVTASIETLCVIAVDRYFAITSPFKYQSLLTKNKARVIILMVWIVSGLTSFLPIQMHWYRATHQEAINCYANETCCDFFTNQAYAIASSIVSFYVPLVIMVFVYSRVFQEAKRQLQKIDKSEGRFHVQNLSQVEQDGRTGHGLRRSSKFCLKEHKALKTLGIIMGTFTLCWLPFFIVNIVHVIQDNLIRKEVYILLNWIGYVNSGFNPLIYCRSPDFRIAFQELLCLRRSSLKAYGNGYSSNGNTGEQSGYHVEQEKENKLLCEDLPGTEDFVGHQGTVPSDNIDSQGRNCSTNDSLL", "experiment": "Adrenergic beta2 receptor (ADRB2) small molecule antagonists, cell-based qHTS assay (AID 1963592); also: series mostly up to about 92 µM; nearly all actives have a fitted effect of over 50% in size", "procedure,_shortened": "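Assay format: CHO-ADRB2 cells, 18-20hr seeding at 37C/5% CO2, then compound plus 1nM isoproterenol agonist mix for 0.5hr RT. Homogeneous time-resolved fluorescence cAMP detection after 1hr, expressed as 665/615 nm ratio.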"}, "[17]": {"biological_target": "Beta-2 adrenergic receptor (Homo sapiens) (UniProt P07550)", "experiment": "Adrenergic beta2 receptor (ADRB2) small molecule agonists, cell-based qHTS assay (AID 1963593)", "procedure,_shortened": "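CHO cells stably over-expressing ADRB2 were plated overnight at 37C, then dosed with compounds plus a stimulation mix containing 100uM IBMX and 25uM Ro-20-1724 for 0.5hr at room temperature. cAMP was measured by HTRF competition, 1hr.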"}, "[18]": {"biological_target": "D(2) dopamine receptor (Homo sapiens) (UniProt P14416)", "sequence (P14416 whole entry, looked up)": "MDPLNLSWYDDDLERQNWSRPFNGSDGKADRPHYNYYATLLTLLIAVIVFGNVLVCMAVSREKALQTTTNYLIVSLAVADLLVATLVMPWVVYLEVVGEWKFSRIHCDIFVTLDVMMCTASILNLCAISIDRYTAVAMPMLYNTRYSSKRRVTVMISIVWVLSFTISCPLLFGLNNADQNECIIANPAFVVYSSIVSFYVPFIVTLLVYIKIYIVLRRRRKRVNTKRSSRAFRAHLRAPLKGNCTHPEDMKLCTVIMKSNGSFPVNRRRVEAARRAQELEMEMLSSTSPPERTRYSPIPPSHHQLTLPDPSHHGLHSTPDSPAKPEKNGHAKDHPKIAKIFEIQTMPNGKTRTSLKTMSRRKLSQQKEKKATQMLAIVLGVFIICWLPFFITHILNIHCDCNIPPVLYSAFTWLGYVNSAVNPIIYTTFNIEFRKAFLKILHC", "experiment": "Dopamine D2 receptor (DRD2) small molecule agonists, cell-based qHTS assay (AID 1963594); also: nearly all actives have a fitted effect of over 35% in size", "procedure,_shortened": "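HEK293 cells stably expressing DRD2 were cultured 24 h at 37 C, then given Ro20-1724 (0.1 mM final) and compounds for 10 min at room temperature. NKH477 (200nM) was then added for 30 min. cAMP was read by HTRF.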"}, "[19]": {"biological_target": "D(2) dopamine receptor (Homo sapiens) (UniProt P14416)", "experiment": "Dopamine D2 receptor (DRD2) small molecule antagonists, cell-based qHTS assay (AID 1963595; active = well fitted inhibition curve with a large enough effect in the signal ratio in the repeat runs, with a control signal flat; the % refers to the signal ratio)", "procedure,_shortened": "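Stable D2 receptor HEK293 line, 24 h after seeding. Compound preincubated 10 min, then quinpirole (12 nM) with forskolin analogue NKH477 (200 nM), 30 min, room temperature. Detection by time-resolved FRET of cAMP.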"}},
  "note": "A number with no mark means an inactive call. Results filed as inconclusive are left out. Entries that show only a call come without a potency. The source made the active and inactive calls. Unless noted, calls follow the shape of the full dose curve.",
  "data": [
    {"smiles": "CC(=O)OCC(=O)[C@@]1(O)[C@H](OC(C)=O)C[C@H]2[C@@H]3CCC4=CC(=O)C=C[C@]4(C)[C@@]3(F)[C@@H](O)C[C@@]21C", "values": [
      {"measurement": "Potency", "setting": "[1]", "value": "inactive"},
      {"measurement": "Potency", "setting": "[2]", "value": "inactive"},
      {"measurement": "Potency", "setting": "[3]", "value": "inactive"},
      {"measurement": "Potency", "setting": "[4]", "value": "inactive"},
      {"measurement": "Potency", "setting": "[5]", "value": "inactive"},
      {"measurement": "Potency", "setting": "[6]", "value": "inactive"},
      {"measurement": "Potency", "setting": "[7]", "value": "inactive"},
      {"measurement": "Potency", "setting": "[8]", "value": "inactive"},
      {"measurement": "Potency", "setting": "[9]", "value": "inactive"},
      {"measurement": "Potency", "setting": "[10]", "value": "inactive"},
      {"measurement": "Potency", "setting": "[11]", "value": "inactive"},
      {"measurement": "Potency", "setting": "[12]", "value": "inactive"},
      {"measurement": "Potency", "setting": "[13]", "value": "inactive"},
      {"measurement": "Potency", "setting": "[14]", "value": "inactive"},
      {"measurement": "Potency", "setting": "[15]", "value": "inactive"},
      {"measurement": "Potency", "setting": "[16]", "value": "inactive"},
      {"measurement": "Potency", "setting": "[17]", "value": "inactive"},
      {"measurement": "Potency", "setting": "[18]", "value": "inactive"},
      {"measurement": "Potency", "setting": "[19]", "value": "inactive"}
    ]},
    {"smiles": "CN(C)C(=O)NC1(c2ccccc2)CCN(CC[C@@]2(c3ccc(F)c(F)c3)CN(C(=O)c3ccccc3)CCO2)CC1", "values": [
      {"measurement": "Potency", "setting": "[1]", "value": "inactive"},
      {"measurement": "Potency", "setting": "[2]", "value": "inactive"},
      {"measurement": "Potency", "setting": "[3]", "value": "inactive"},
      {"measurement": "Potency", "setting": "[4]", "value": "inactive"},
      {"measurement": "Potency", "setting": "[5]", "value": "inactive"},
      {"measurement": "Potency", "setting": "[6]", "value": "inactive"},
      {"measurement": "Potency", "setting": "[7]", "value": "inactive"},
      {"measurement": "Potency", "setting": "[8]", "value": "inactive"},
      {"measurement": "Potency", "setting": "[9]", "value": "inactive"},
      {"measurement": "Potency", "setting": "[10]", "value": "inactive"},
      {"measurement": "Potency", "setting": "[11]", "value": "inactive"},
      {"measurement": "Potency", "setting": "[13]", "value": "inactive"},
      {"measurement": "Potency", "setting": "[16]", "value": "inactive"},
      {"measurement": "Potency", "setting": "[17]", "value": "inactive"},
      {"measurement": "Potency", "setting": "[18]", "value": "inactive"}
    ]},
    {"smiles": "Cc1onc(-c2c(Cl)cccc2Cl)c1C(=O)Cl", "values": [
      {"measurement": "Potency", "setting": "[1]", "value": "inactive"},
      {"measurement": "Potency", "setting": "[2]", "value": "inactive"},
      {"measurement": "Potency", "setting": "[3]", "value": "inactive"},
      {"measurement": "Potency", "setting": "[4]", "value": "inactive"},
      {"measurement": "Potency", "setting": "[5]", "value": "inactive"},
      {"measurement": "Potency", "setting": "[6]", "value": "inactive"},
      {"measurement": "Potency", "setting": "[7]", "value": "inactive"},
      {"measurement": "Potency", "setting": "[8]", "value": "inactive"},
      {"measurement": "Potency", "setting": "[9]", "value": "inactive"},
      {"measurement": "Potency", "setting": "[10]", "value": "inactive"},
      {"measurement": "Potency", "setting": "[11]", "value": "inactive"},
      {"measurement": "Potency", "setting": "[12]", "value": "inactive"},
      {"measurement": "Potency", "setting": "[13]", "value": "inactive"},
      {"measurement": "Potency", "setting": "[15]", "value": "inactive"},
      {"measurement": "Potency", "setting": "[16]", "value": "inactive"},
      {"measurement": "Potency", "setting": "[18]", "value": "inactive"},
      {"measurement": "Potency", "setting": "[19]", "value": "inactive"}
    ]},
    {"smiles": "CC(=O)NC1(c2cccc(F)c2)CCN(CC[C@@]2(c3ccc(Cl)c(Cl)c3)CN(c3ccccc3)C(=O)CO2)CC1", "values": [
      {"measurement": "Potency", "setting": "[1]", "value": "48.7 µM (active)"},
      {"measurement": "Potency", "setting": "[2]", "value": "inactive"},
      {"measurement": "Potency", "setting": "[3]", "value": "inactive"},
      {"measurement": "Potency", "setting": "[4]", "value": "inactive"},
      {"measurement": "Potency", "setting": "[5]", "value": "inactive"},
      {"measurement": "Potency", "setting": "[6]", "value": "inactive"},
      {"measurement": "Potency", "setting": "[7]", "value": "inactive"},
      {"measurement": "Potency", "setting": "[8]", "value": "inactive"},
      {"measurement": "Potency", "setting": "[9]", "value": "36.5 µM (active)"},
      {"measurement": "Potency", "setting": "[10]", "value": "inactive"},
      {"measurement": "Potency", "setting": "[11]", "value": "inactive"},
      {"measurement": "Potency", "setting": "[12]", "value": "inactive"},
      {"measurement": "Potency", "setting": "[13]", "value": "inactive"},
      {"measurement": "Potency", "setting": "[18]", "value": "inactive"},
      {"measurement": "Potency", "setting": "[19]", "value": "inactive"}
    ]}
  ]
}
